Bioassay records (PubChem)
An excerpt weighted towards active compounds, which were near 7.3% of everything screened.
FLuc modulator – counter-screen for miR-21 project: firefly luciferase inhibitors or activators. purified FLuc, Km substrates, luminescence inhibition. Potency, µM (titrated, usually from 57.5 µM), inactives show at the highest dose activity change, negative = inhibition, usual class: inhibitors. 6.9% of 360,000 active. AID 588342;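 further: plate controls were vehicle for no effect and reference inhibitor for full effect; nearly all actives have a fitted effect of over 55% in size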
Target sequence (P08659 whole entry, looked up): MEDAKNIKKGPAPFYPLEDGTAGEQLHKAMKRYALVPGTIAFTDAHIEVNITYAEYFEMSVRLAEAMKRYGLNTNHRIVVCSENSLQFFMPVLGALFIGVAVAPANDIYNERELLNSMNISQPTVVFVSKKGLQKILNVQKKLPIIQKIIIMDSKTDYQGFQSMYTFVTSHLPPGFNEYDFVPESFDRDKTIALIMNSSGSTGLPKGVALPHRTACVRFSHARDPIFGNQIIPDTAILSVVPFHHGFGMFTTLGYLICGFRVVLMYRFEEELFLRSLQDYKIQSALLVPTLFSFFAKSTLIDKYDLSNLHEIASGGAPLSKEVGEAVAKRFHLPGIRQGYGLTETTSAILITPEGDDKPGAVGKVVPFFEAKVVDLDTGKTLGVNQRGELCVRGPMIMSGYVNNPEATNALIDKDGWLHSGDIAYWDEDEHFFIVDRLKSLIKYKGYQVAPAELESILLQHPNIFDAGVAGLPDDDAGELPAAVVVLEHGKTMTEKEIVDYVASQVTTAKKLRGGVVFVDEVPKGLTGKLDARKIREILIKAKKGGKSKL
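Purified P. pyralis luciferase, 10 nM final, with Km-level 10 uM D-luciferin and 10 uM ATP in 50 mM Tris acetate pH 7.5, 10 mM Mg acetate, 0.01% Tween-20, 0.05% BSA; 6-point qHTS titration about 60 µM downward; luminescence read.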
SMN2 splice enh – SMN2 splice variant enhancement | HEK293 SMN2-luciferase splicing reporter, luminescence, 30-36 h | Potency, µM (series often up to 46.1 µM), inactives show at the highest dose activity change, positive = activation, hits mostly activators | AID 1458 | 2.8% of 210,000 active; further: % of control where 0% means no effect; nearly all actives have a fitted effect of over 55% in size
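qHTS luciferase splicing reporter: luminescence rises when SMN2 exon 7 is included in transfected HEK293 cells. Compound exposure lasted 30-36 h at 37C, with 4.5 mM final sodium butyrate as control, followed by a ONE-Glo read.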
uPA generation – inhibitors of cell surface uPA generation; 0.31% of 330,000 active; cell surface uPA generation assay, qHTS; Potency, µM (doses to about 38.3 µM), for the others: top-dose activity change, negative = inhibition, usual class: inhibitors; active means well fitted inhibition curve with a large enough effect; inconclusive means small, poorly fitted or top-dose-only effect; inactive means no such curve, though single readings can be large or run the other way; tested in mouse RAW 264.7 cells; further: on the % scale 0 is the no-effect control and ±100 the full control effect; nearly all actives have a fitted effect of over 55% in size
ELG1 genotoxic – inducers of genotoxicity in HEK293T ELG1-luciferase cells | Potency, µM (top dose mostly 46 µM), without a hit: at the highest dose activity change, positive = activation, most hits filed as activators | 1.3% of 330,000 active | HEK293T ELG1-luciferase reporter, luminescence, 16 h; further: % of control where 0% means no effect; nearly all actives have a fitted effect of over 60% in size
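Genotoxic stress is detected as increased luminescence from luciferase-tagged ELG1 in HEK293T cells, measured with ONE-Glo after a 16 hr treatment at 37 °C.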
Rab9 prom act – activators of Rab9 promoter | Huh7 Rab9 promoter-luciferase reporter, luminescence, 24 h | Potency, µM (titrated, usually from 9.22 µM), for the others: at the highest dose activation, negative = inhibition, most hits filed as activators | 2.8% of 320,000 active | AID 485297; further: % of control where 0% means no effect; nearly all actives have a fitted effect of over 60% in size
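Luciferase signal after 10 min detection reagent at ambient indicates Rab9 promoter upregulation; stably transfected Huh7 cells were treated 24 h with compound in DMSO at 37 °C, 5% CO2.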
NPC1 promoter act – NPC1 promoter activation; Huh7 NPC1 promoter luciferase reporter, 24 h; Potency, µM (series often up to 9.22 µM), for the others: at the top dose activation, hits mostly activators; 2.4% of 320,000 active; AID 485313; further: % of control where 0% means no effect; nearly all actives have a fitted effect of over 60% in size
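Luminescence read-out of NPC1 promoter-driven luciferase in stably transfected Huh7 cells; compounds delivered in DMSO and left 24 h at 37C, 5% CO2, qHTS titration format.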
* hit, by the source's call; ? = inconclusive; . = not tested or not shown; [ ] = another dose, or the depositor's remark. Unless noted, the call rests on the fitted dose curve; in most records, active means well fitted curve in the direction sought with a large enough effect; inconclusive means small, poorly fitted or top-dose-only effect, or another doubt; inactive means no such curve, though single readings can be large; an effect the other way counts as inactive or inconclusive. Potency means the concentration at half of the fitted maximal effect.

SMILES | FLuc modulator | SMN2 splice enh | uPA generation | ELG1 genotoxic | Rab9 prom act | NPC1 promoter act
Cc1cccn2c(=O)c(/C=C(\C#N)c3nc4ccccc4n3C)c(Oc3ccc(Cl)cc3)nc12 | -0.4% | ? | . | . | . | .
CCCCN1C(=O)CC(Nc2ccc(CC)cc2)C1=O (centres undefined) | 13.5µM* | ? | 8.6% | 16.4µM* | 24.7% | 12.3%
Cc1cccc2c1Oc1ccccc1[C@@H]2NC(=O)c1ccc([N+](=O)[O-])cc1 | . | -3.4%[9.22 µM] | . | . | . | .
CC(=O)c1c(C)nc(-c2ccc(Cl)cc2)nc1N=CN(C)C | ? | 11.2µM* | 2.3% | 9.2µM* | 2.82µM* | 3.98µM*
CCc1ccc(NC(=O)CSc2ccc(-c3ccccn3)nn2)cc1 | -17.7% | . | ? | ? | 26.1% | 13.8%
O=C(OCc1nnc(-c2ccccc2)o1)c1ccc(CO)cc1 | -1.6% | 6.9% | -6.7% | 1.5% | 0.3% | -5.2%
COC(=O)c1ccc2c(=O)n(CCCCCC(=O)N3CCN(c4cc(C)ccc4C)CC3)c(=O)[nH]c2c1 | -1.7% | . | . | . | . | .
COc1cccc(CNC(=O)c2ccc(-c3nc(CS(=O)c4ccccc4)c(C)o3)cc2)c1 (centres undefined) | -15.7% | . | . | . | . | .
CCc1nnc(NC(=O)c2cccc(NC(=O)C(C)C)c2)s1 | ? | 15.8µM* | 1.0% | 28.9% | ? | ?
CCn1c(SCC(=O)Nc2ccccc2F)nnc1-c1cnccn1 | -2.7% | . | 4.5% | 2.0% | -0.9% | -1.9%
CCOC(=O)c1c(-c2ccc(OC)c(OC)c2)csc1NC(=O)c1ccc(C)cc1 | -0.2% | -5.5% | . | . | . | .
CCn1nc(C(=O)OCC(=O)c2ccc(F)cc2)c2ccccc2c1=O | -19.8% | -7.1% | -0.2% | -4.7% | -1.8% | -1.4%
CCn1c(C)cc(C(=O)CN2C(=O)c3ccccc3S2(=O)=O)c1C | . | . | -1.7% | 1.4% | ? | ?
Cc1cccc(OCC(=O)Nc2ccc(-c3nc4ccccc4o3)cc2)c1C | 1.4% | ? | . | . | . | .
O=C(COc1ccc(Br)cc1Br)NC1CCCC1 | 16.9µM* | -56.8% | 1.3% | 21.5% | 0.3% | -0.5%
O=C(NCCc1ccccc1)c1ccc(Br)o1 | ? | 27.9% | -18.3% | ? | 3.98µM* | ?
Cc1noc(/C=C/c2ccccc2F)c1S(=O)(=O)N1CCC(C(=O)NCC(C)c2ccccc2)CC1 (centres undefined) | 0.2% | . | . | . | . | .
O=C(Nc1cccc(-c2ccc(N3CCCCC3)nn2)c1)c1ccco1 | 0.379µM* | . | -14.0% | 1.64µM* | 2.82µM* | 3.98µM*
C/C(=N/NC(=O)c1ccc2nc[nH]c2c1)c1cccs1 | 10.7µM* | 11.2µM* | -5.0% | ? | 1.41µM* | 2µM*
Cc1ccc(-c2nnc(SCC#CCOC(=O)c3ccco3)o2)cc1 | 16.9µM* | -2.5% | -8.3% | ? | ? | 5.3%
CCCCn1nc(NC(=O)c2cccc(Cl)c2)c2cc3cccc(C)c3nc21 | -1.0% | 3.9% | . | . | . | .
Cc1cccc(-c2noc(-c3ccoc3C)n2)c1 | 4.78µM* | ? | -4.4% | ? | 0.708µM* | 0.355µM*
CCOC(=O)c1c(-c2ccccc2)oc2ccc(OCc3ccc(C)cc3)cc12 | -2.9% | -4.1% | . | . | . | .
Cc1ccc(C(=O)c2oc3ccccc3c2NC(=O)COc2ccc(C(C)C)cc2)cc1 | -2.0% | -8.4% | . | . | . | .
CCOc1cc(C#N)c(-n2nnc3c(sc4nc(C)cc(C)c43)c2=O)cc1OCC | -6.0% | 6.9% | . | . | . | .
SMILES | FLuc modulator | SMN2 splice enh | uPA generation | ELG1 genotoxic | Rab9 prom act | NPC1 promoter act
CC(C)(C)c1ccc(OCCC(=O)OCC(=O)NC2CC2)cc1 | 15.1µM* | . | -1.9% | -0.6% | -8.2% | -3.8%
CCN1/C(=C\C(=S)Nc2ccccc2)Sc2ccccc21 | 13.5µM* | ? | -2.2% | ? | 2.82µM* | ?
Cc1ccnc(NC(=O)CCCNC(=O)c2ccc(Cl)cc2)c1 | 16.9µM* | . | -3.7% | ? | ? | ?
COc1ccc(C(=O)/C=C/c2cn(CN3CCN(C)CC3)c3ccccc23)cc1 | 6.01µM* | -54.8% | . | ? | 26.9% | 21.0%
CCSc1nnc2c(n1)OC(c1ccc(OC)cc1OC)N(C(C)=O)c1ccccc1-2 (centres undefined) | 5.2% | 6.8% | . | . | . | .
CCOCC(=O)Nc1c(C(=O)Nc2ccc3c(c2)OCCO3)oc2ccccc12 | -15.4% | 2.82µM* | 2.9% | ? | 0.708µM* | 1.41µM*
CC1CCN(c2ccc(NC(=S)NC(=O)c3ccco3)cc2)CC1 | 12µM* | -42.8% | 6.2% | 1.5% | ? | 14.0%
Cc1cccc(Oc2nc3c(C)cccn3c(=O)c2/C=C(\C#N)c2nc3ccccc3[nH]2)c1 | 1.1% | . | . | . | . | .
O=C(NCC(c1ccco1)S(=O)(=O)c1cccs1)c1ccccc1F (centres undefined) | 1.8% | . | . | . | . | .
O=C(O)C1CCN(C(=O)COc2ccc3c4c(c(=O)oc3c2)CCCC4)CC1 | -21.1% | . | 7.1% | 1.8% | -6.7% | -0.5%
Cc1cccc(-n2cc(CNCCc3nc(C)cc(C)n3)c(-c3cccc(F)c3)n2)c1 | 15.1µM* | . | ? | -6.1% | -5.4% | -7.4%
COc1ccc(OC)c(CCNc2ncnc3onc(C)c23)c1 | -14.0% | . | . | . | . | .
O=C(Nc1ccc(Cl)cc1C(=O)Nc1ccncc1)c1ccco1 | -17.5% | 31.6µM* | . | -12.1% | 7.7% | 2.1%
O=C(Nc1ccc(N2CCOCC2)c(Cl)c1)c1ccco1 | 9.53µM* | 12.6µM* | -10.2% | 2.59µM* | 3.55µM* | 1.41µM*
Cc1occc1C(=O)N/N=C/c1ccc[nH]1 | . | . | -7.8% | . | . | .
COc1cc2c(cc1OC)C(c1ccc(Cl)cc1)=NCC2 | -0.5% | . | -4.8% | -7.8% | -8.6% | -10.6%
COc1ccc(OC)c(NC(=O)Nc2ccc3[nH]ccc3c2)c1 | . | . | 5.6% | . | . | .
CN(C1CCCCC1)S(=O)(=O)c1ccc2c(c1)c(=O)c(C(=O)N1CCN(c3ccccc3F)CC1)cn2C | -2.0% | ? | . | . | . | .
COc1ccc(OCc2cc(C(=O)NCCCc3ccccc3)no2)c(Cl)c1 | ? | . | 7.1% | -8.5% | 4.8% | -19.8%
Cc1cc(=O)n2[nH]c(NC(=O)c3cccc(Cl)c3)nc2n1 | -16.5% | -9.3% | . | . | . | .
O=C(Nc1nccs1)c1ccc(NC(=O)C2CC=CCC2C(=O)O)cc1 (centres undefined) | 16.9µM* | -10.5% | ? | 1.1% | 16.6% | 5.8%
C/C(=N\NC(=O)c1ccccc1F)c1ccc(C#N)cc1 | ? | ? | -8.2% | ? | 3.98µM* | ?
COc1cccc(CNS(=O)(=O)/C=C/c2ccc3c(c2)OCO3)c1 | -0.7% | -10.9% | -4.9% | -3.4% | 3.5% | -0.7%
COC(=O)CSc1nc2cc(OC)ccc2cc1C#N | 9.53µM* | . | -5.1% | 1.46µM* | 1.41µM* | 1.41µM*
O=C(CSc1ccccn1)N/N=C/c1cc([N+](=O)[O-])ccc1O | -5.0% | . | 3.55µM* | 6.8% | -3.2% | -1.9%
